Measurements published in PubChem BioAssay.
Calls of active or inactive are those of the source.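 How the source made its calls, unless noted: active means compounds whose cell count with miR-34 switched on is under 0.7 times the count with it off; inactive means the rest.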

Columns and labels:
[1] = sensitizers of A549 cells to miR-34 induction, primary screen, imaging, A549 dox-inducible miR-34, nuclei and caspase counts (AID 1347080); conditions: A549 miR-34 inducible, Hoechst nuclei count, 48 h; further: test concentration not given here
[2] = viability rescue of complex I mutant cybrids, primary screen, cell-based, galactose medium, ATP luminescence (AID 1645843;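 active means z-score of at least 1.8 in each of two replicates, scored against plate mean and spread of sample wells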;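 further: positive z means more ATP and so rescue of galactose-driven cybrid death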); conditions: complex I mutant cybrid cells, 72 h, stronger effect = higher value
[3] = stronger effect = lower value, cell number ratio, induced over uninduced
[4] = measured here: relative caspase fold change +Dox/-Dox
[5] = measured here: total cells with miR-34 induction, stronger effect = lower value
[6] = measured here: total cells without miR-34 induction

Row | SMILES | fold change [1, 3] | fold change [1, 4] | cell count [1, 5] | cell count [1, 6] | z-score [2]
1 | CC1(C)SC2C(N=CN3CCCCCC3)C(=O)N2C1C(=O)O (stereo not given) | 0.941 (inactive) | 1.42 | 9640 | 10200 | 0.33 (inactive)
2 | CC#C[C@]1(O)CCC2C3CCC4=CC(=O)CCC4=C3C(c3ccc(N(C)C)cc3)C[C@@]21C (stereo not given in full) | 0.84 (inactive) | 0.861 | 5600 | 6670 | -0.035 (inactive)
3 | CCOC(=O)O[C@]1(C(=O)OCCl)CCC2C3CCC4=CC(=O)C=C[C@]4(C)C3C(O)C[C@@]21C (stereo not given in full) | 0.961 (inactive) | 1.35 | 6110 | 6360 | 0.71 (inactive)
4 | CC[C@]1(O)CC2CN(CCc3c([nH]c4ccccc34)[C@@](C(=O)OC)(c3cc4c(cc3OC)N(C=O)C3[C@@](O)(C(=O)OC)C(OC(C)=O)[C@]5(CC)C=CCN6CC[C@]43C65)C2)C1 (stereo not given in full) | 0.746 (inactive) | 1.38 | 1340 | 1800 | -1.05 (inactive)
5 | COC1OC2O[C@@]3(C)CCC4C(C)CCC(C1C)[C@@]24OO3 (stereo not given in full) | 0.961 (inactive) | 0.771 | 9270 | 9650 | -0.035 (inactive)
6 | CC(C)(C)NC(=O)C1CN(Cc2cccnc2)CCN1CC(O)CC(Cc1ccccc1)C(=O)NC1c2ccccc2CC1O (stereo not given) | 0.967 (inactive) | 1.5 | 9380 | 9700 | 1.61 (inactive)
7 | CC[C@]1(O)CC2CN(CCc3c([nH]c4ccccc34)[C@@](C(=O)OC)(c3cc4c(cc3OC)N(C)C3[C@@](O)(C(N)=O)C(O)[C@]5(CC)C=CCN6CC[C@]43C65)C2)C1 (stereo not given in full) | 0.722 (inactive) | 1.09 | 1070 | 1480 | -1.19 (inactive)
8 | CN(C)CCC=C1c2ccccc2COc2ccccc21 | 0.942 (inactive) | 2.06 | 8300 | 8810 | -0.535 (inactive)
9 | CCC1=CC2CN(C1)Cc1c([nH]c3ccccc13)[C@@](C(=O)OC)(c1cc3c(cc1OC)N(C)C1[C@@](O)(C(=O)OC)C(OC(C)=O)[C@]4(CC)C=CCN5CC[C@]31C54)C2 (stereo not given in full) | 1.19 (inactive) | 1.47 | 1620 | 1360 | -1.06 (inactive)
10 | COCc1c(C(C)C)nc(C(C)C)c(C=CC(O)CC(O)CC(=O)O)c1-c1ccc(F)cc1 (stereo not given) | 1.06 (inactive) | 2.76 | 1210 | 1140 | -1.86 (inactive)
11 | OCC1OC(n2cnc3c(NC4CCCC4)nc(Cl)nc32)C(O)C1O (stereo not given) | 0.88 (inactive) | 1.42 | 9520 | 10800 | 1.5 (inactive)
